Calls of active or inactive are those of the source.
Assays:
[1] = target: Albumin (Bos taurus) (UniProt P02769); assay: bovine serum albumin binders on microarray, profiling panel, artefact control for SMM control protein annotation, biochemical, small-molecule microarray, Alexa647 label, 635/667 nm fluorescence (AID 1118); settings: BSA-A647 binding, fluorescence 635 nm, higher = more signal;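 also: score merges 667 nm emission intensity and signal-to-noise per printed compound spot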
[2] = small-molecule microarray binders of probe aXIP, primary screen, biochemical, NeuroSMM set, 635/667 nm fluorescence (AID 1119); settings: higher = more signal, called active from +8 up or from −8 down;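 also: probe is the protein aXip251-270 applied at 1 µg/mL to compound-printed slides; binding of probe to printed compounds measured as 667 nm fluorescence plus signal to noise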
[3] = small-molecule binders of probe aNOTCH3, primary screen, biochemical, small-molecule microarray, 635/667 nm fluorescence (AID 1120); settings: higher = more signal;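 also: probe is a biotin-tagged antibody raised against NOTCH3 rather than NOTCH3 protein; score merges spot fluorescence near 667 nm with spot signal to noise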
[4] = small-molecule binders of probe aNOTCH2, primary screen, biochemical, small-molecule microarray, 635/667 nm fluorescence (AID 1121); settings: higher = more signal;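 also: score merges feature fluorescence read at 667 nm with its signal to noise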
[5] = target: Carbonic anhydrase 2 (Homo sapiens) (UniProt P00918); assay: CAII small-molecule binders, profiling panel, biochemical, small-molecule microarray, Alexa647-labelled CAII (AID 1122); settings: CAII-A647 binding fluorescence, higher = more signal
[6] = COS7 lysate on small-molecule microarray, probe aHis, 635 nm (AID 1123); settings: COS7 cell lysate, fluorescence, higher = more signal;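 also: z-score combines 667nm fluorescence intensity with signal-to-noise per printed compound spot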
[7] = compound binding in COS7 lysate, probe aLAP1, primary screen, cell lysate, small-molecule microarray (AID 1124); settings: probe aLAP1, fluorescence, higher = more signal;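 also: lysate comes from COS7 cells expressing LAP1 and is applied at 0.3 µg/mL; score merges spot fluorescence near 667 nm with signal-to-noise over triplicate slides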
[8] = tested on: Sam68 (KHDRBS1); assay: Sam68 small-molecule binders, primary screen, biochemical, small-molecule microarray, 635 nm fluorescence (AID 1125); settings: small-molecule microarray binding, higher = more signal;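 also: score merges 667 nm channel intensity with signal to noise over triplicate slides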
[9] = tested on: Chordin-like protein 2 (CHRDL2); assay: CHRDL2 small-molecule binders, primary screen, biochemical, small-molecule microarray, 635 nm fluorescence (AID 1126); settings: small-molecule microarray binding, fluorescence 635 nm; higher = more signal;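 also: printed compound slides probed with Chrdl2 protein at 4 µg/mL for 1 h at 4 C; score merges 667 nm emission intensity with signal to noise over three replicate slides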
[10] = target: Concanavalin-A (Canavalia ensiformis) (UniProt P02866); assay: ConA small-molecule binders, primary screen, artefact control for SMM control protein annotation, biochemical, small-molecule microarray, Alexa647 label, 635 nm (AID 1127); settings: ConA-A647 binding fluorescence, higher = more signal;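 also: z combines 667 nm emission intensity with signal-to-noise across three replicate slides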
[11] = anti-His antibody binders, primary screen, artefact control for SMM control protein annotation, biochemical, small-molecule microarray, 635 nm fluorescence (AID 1128); settings: anti-His Alexa647 antibody binding, higher = more signal;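 also: score merges feature fluorescence with signal-to-noise for each printed compound spot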
[12] = tested on: Human papillomavirus type 1a E7 protein (residues 1-88); assay: HPV1a E7 small-molecule binders, primary screen, biochemical, small-molecule microarray, residues 1-88, 635 nm (AID 1129); settings: small-molecule microarray binding, fluorescence 635 nm; higher = more signal
[13] = target: Focal adhesion kinase 1 (Homo sapiens) (UniProt Q05397); assay: small-molecule microarray binders of FAK, primary screen, biochemical, 635/667 nm fluorescence, BSA, DTT (AID 1130); settings: PTK2 binding, 635 nm fluorescence, higher = more signal;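 also: composite of spot emission at 667 nm and signal to noise over triplicate slides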
[14] = tested on: Fibrinogen (Alexa647-labelled); assay: fibrinogen binders on compound microarrays, profiling panel, artefact control for SMM control-protein annotation, biochemical, small-molecule microarray, 635/667 nm fluorescence (AID 1131); settings: fibrinogen-A647 binding fluorescence, higher = more signal;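 also: z-score merges 667 nm fluorescence with per-spot signal-to-noise over triplicate slides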
[15] = target: Follistatin (Homo sapiens) (UniProt P19883); assay: follistatin binders on small-molecule microarrays, primary screen, biochemical, small-molecule microarray, 635/667 nm fluorescence (AID 1132); settings: FST binding, 635 nm fluorescence, higher = more signal
[16] = target: Fibroblast growth factor 2 (Homo sapiens) (UniProt P09038); assay: FGF2 binders on small-molecule microarrays, primary screen, biochemical, small-molecule microarray, 635/667 nm fluorescence (AID 1133); settings: small-molecule microarray binding, FGF2, fluorescence 635/667; higher = more signal
[17] = mitochondrial membrane potential change in A549 cells, profiling panel, cell-based, JC-1 fluorescence, basal, 24 h, 100 nL (AID 1138); settings: higher = more signal;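 also: A549 lung adenocarcinoma cells under basal conditions with no added stimulus; test concentration not given here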
[18] = tested on: Lefty1; assay: Lefty1 binders on small-molecule microarrays, primary screen, biochemical, small-molecule microarray, 635/667 nm fluorescence (AID 1139); settings: small-molecule microarray binding, fluorescence 635/667; higher = more signal
[19] = tested on: wheat germ agglutinin (Triticum aestivum), Alexa647-labelled; assay: wheat germ agglutinin binders on compound microarrays, profiling panel, artefact control for SMM control-protein annotation, biochemical, small-molecule microarray, 635/667 nm fluorescence (AID 1140); settings: WGA-A647 binding, 635 nm fluorescence, higher = more signal;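 also: score merges 667 nm feature emission with signal to noise over triplicate slides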
[20] = target: Luciferin 4-monooxygenase (Photinus pyralis) (UniProt P08659); assay: firefly luciferase enzyme inhibitors, primary screen, biochemical, luminescence, purified enzyme, 2006 set (AID 1141); settings: SteadyGlo luminescence, 30 min, higher = more signal, called active from +8 up or from −8 down;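 also: cell-free assay with purified firefly luciferase at 100 ng per well in PBS; test concentration not given here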
Sequence of Luciferin 4-monooxygenase (Photinus pyralis) (P08659 whole entry, looked up): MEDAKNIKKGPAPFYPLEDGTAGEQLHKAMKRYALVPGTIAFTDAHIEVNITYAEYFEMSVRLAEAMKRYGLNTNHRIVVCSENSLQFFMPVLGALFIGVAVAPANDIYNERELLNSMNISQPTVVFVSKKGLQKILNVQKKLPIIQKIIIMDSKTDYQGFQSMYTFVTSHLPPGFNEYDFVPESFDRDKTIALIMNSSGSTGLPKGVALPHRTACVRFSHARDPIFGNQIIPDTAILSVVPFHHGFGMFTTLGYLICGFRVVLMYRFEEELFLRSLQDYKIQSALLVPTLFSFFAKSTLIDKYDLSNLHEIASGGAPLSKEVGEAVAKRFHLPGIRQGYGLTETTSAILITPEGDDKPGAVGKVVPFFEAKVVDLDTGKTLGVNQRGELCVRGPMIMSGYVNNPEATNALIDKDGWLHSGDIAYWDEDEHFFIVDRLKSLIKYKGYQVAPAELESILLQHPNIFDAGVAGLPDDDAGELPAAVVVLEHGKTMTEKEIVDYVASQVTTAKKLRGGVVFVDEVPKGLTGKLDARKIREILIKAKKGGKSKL

Sequence of Concanavalin-A (Canavalia ensiformis) (P02866 whole entry, looked up): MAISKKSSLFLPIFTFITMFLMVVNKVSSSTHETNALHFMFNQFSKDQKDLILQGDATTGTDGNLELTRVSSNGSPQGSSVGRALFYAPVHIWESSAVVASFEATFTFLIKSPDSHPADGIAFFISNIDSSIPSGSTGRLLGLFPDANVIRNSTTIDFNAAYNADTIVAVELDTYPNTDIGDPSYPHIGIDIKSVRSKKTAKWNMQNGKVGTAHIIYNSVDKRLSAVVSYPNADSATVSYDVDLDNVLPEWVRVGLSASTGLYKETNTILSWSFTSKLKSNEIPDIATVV
Sequence of Fibroblast growth factor 2 (Homo sapiens) (P09038 whole entry, looked up): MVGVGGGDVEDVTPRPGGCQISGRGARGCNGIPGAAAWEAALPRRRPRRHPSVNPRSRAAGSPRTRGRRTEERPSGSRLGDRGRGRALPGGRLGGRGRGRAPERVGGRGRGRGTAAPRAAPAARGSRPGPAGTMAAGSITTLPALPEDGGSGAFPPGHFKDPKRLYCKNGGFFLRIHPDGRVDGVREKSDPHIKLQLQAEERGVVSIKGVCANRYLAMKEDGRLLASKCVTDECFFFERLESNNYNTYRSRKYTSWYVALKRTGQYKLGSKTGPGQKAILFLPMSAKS
Sequence of Albumin (Bos taurus) (P02769 whole entry, looked up): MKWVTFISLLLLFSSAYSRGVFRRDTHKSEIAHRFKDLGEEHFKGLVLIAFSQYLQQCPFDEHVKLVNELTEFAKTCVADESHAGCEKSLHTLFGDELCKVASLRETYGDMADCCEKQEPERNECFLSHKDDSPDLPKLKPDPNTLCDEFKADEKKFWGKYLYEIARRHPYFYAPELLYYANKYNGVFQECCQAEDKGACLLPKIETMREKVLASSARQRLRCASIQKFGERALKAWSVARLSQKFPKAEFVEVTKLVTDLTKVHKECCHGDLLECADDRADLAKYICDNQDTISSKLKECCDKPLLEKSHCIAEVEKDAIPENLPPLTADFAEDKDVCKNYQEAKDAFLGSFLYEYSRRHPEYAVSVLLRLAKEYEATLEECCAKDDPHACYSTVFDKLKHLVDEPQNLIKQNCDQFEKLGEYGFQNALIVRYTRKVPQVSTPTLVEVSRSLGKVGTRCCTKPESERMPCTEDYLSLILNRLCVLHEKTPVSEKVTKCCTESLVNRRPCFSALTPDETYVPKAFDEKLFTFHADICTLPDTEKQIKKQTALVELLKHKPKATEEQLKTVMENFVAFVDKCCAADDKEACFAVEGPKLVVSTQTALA
Sequence of Follistatin (Homo sapiens) (P19883 whole entry, looked up): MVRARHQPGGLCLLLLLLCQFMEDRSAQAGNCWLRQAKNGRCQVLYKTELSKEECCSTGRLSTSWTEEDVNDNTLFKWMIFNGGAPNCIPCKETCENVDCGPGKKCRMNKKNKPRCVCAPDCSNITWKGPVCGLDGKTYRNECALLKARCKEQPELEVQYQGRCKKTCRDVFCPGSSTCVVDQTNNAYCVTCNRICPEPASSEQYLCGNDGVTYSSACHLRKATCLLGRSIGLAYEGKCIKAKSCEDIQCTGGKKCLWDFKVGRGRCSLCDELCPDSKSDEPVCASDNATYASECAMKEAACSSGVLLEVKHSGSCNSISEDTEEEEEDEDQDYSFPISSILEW
Sequence of Focal adhesion kinase 1 (Homo sapiens) (Q05397 whole entry, looked up): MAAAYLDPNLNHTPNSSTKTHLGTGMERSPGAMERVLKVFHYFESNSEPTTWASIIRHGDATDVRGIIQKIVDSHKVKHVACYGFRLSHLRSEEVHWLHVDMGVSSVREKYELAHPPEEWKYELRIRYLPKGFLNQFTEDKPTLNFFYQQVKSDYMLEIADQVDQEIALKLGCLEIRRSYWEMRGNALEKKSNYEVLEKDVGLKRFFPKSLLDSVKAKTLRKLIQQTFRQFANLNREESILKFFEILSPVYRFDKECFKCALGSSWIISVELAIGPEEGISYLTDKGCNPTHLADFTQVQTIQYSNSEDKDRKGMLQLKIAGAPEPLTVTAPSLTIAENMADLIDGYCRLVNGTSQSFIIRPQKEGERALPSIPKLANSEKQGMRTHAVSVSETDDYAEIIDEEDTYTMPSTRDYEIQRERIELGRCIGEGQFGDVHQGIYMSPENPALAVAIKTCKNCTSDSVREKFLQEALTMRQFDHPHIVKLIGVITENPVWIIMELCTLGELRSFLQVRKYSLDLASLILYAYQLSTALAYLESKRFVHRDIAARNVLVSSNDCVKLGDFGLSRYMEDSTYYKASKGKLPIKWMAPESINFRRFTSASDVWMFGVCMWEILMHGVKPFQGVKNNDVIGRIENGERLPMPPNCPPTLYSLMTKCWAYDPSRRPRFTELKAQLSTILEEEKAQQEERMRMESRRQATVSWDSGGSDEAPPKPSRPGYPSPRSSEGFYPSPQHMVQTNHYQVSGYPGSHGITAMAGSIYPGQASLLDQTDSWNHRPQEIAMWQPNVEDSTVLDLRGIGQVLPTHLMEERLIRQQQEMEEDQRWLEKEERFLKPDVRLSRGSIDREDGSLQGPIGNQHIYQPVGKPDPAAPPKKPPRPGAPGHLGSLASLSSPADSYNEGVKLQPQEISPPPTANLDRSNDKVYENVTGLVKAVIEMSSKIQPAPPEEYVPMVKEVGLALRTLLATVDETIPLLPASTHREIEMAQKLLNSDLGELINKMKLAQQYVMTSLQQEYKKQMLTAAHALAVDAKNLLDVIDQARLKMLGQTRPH

| Structure (SMILES) | composite z-score [1] | composite Z-score [2] | composite z-score [3] | composite z-score [4] | composite z-score [5] | composite z-score [6] | composite z-score [7] | composite z-score [8] | composite z-score [9] | composite z-score [10] | composite z-score [11] | composite z-score [12] | composite z-score [13] | composite z-score [14] | composite z-score [15] | composite z-score [16] | z-score [17] | composite z-score [18] | composite z-score [19] | z-score [20] |
| --- | --- | --- | --- | --- | --- | --- | --- | --- | --- | --- | --- | --- | --- | --- | --- | --- | --- | --- | --- | --- |
| C=C(CCCC)/C(=C/C[C@@H](OC(C)=O)c1ccc(OCCO)cc1)c1cc(C(=O)OC)ccc1OC | -0.526 | 0.0578 (inactive) | -0.0377 | -0.092 | 0.721 | 1.55 | 0.155 | 1.2 | -0.362 | 0.787 | -0.435 | 0.858 | 0.304 | -0.156 | 0.335 | -0.0009 | 1.85 | 0.548 | 0.94 | -1.07 (inactive) |
| CC(C)C(=C=CC[C@H](O)c1cccc(OCCO)c1)C[C@H](O)c1ccccn1 | 0.481 | -0.128 (inactive) | -0.0647 | -0.146 | 0.811 | 0.48 | 0.182 | 0.353 | -0.0719 | 0.13 | 0.474 | 0.534 | 0.0358 | -1.37 | 0.972 | 0.236 | 0.717 | 0.788 | 0.641 | -0.147 (inactive) |
| O=C(O)C1=CC[C@H]2C(=O)N(c3ccccc3)C(=O)[C@@H]12 | 0.342 | 0.277 (inactive) | 0.21 | -0.0216 | 0.425 | 1.33 | 0.453 | 1.31 | -0.0125 | 1.02 | 0.39 | 1.2 | 0.424 | 0.272 | 0.845 | -0.12 | -1.27 | 0.0347 | 0.701 | 1.57 (inactive) |
| COc1ccc(CCNC(=O)[C@@H]2c3ccccc3C(=O)N(Cc3cc(F)cc(C(F)(F)F)c3)[C@H]2c2ccc(CO)cc2)cc1 | -0.0885 | -0.795 (inactive) | 0.249 | 0.207 | 0.753 | 2.1 | 1.51 | 1.03 | 0.0818 | 0.198 | 0.634 | 0.544 | 0.137 | 0.227 | 1 | 0.409 | 3.34 | -0.192 | 0.871 | -1.13 (inactive) |
| C=C(CCCC)C(=O)CC[C@H](OC(=O)c1ccccc1-c1ccccc1C(=O)O)c1cccc(OCCO)c1 | 0.314 | -0.634 (inactive) | -0.161 | -0.126 | 0.749 | 0.729 | 1.07 | 0.225 | -0.189 | -1.14 | -0.413 | -0.298 | -0.194 | -0.435 | -0.0662 | 0.591 | 0.15 | 0.191 | -0.373 | -0.755 (inactive) |
| COC(=O)[C@@]1(Cc2ccccc2)[C@H]2c3cc(C(=O)N(C)C)n(Cc4ccc(Cl)c(C(F)(F)F)c4)c3C[C@H]2CN1C(=O)c1ccccc1 | 0.811 | -0.215 (inactive) | 0.745 | 0.445 | 0.668 | 1.9 | 0.402 | 1.2 | -0.123 | 0.95 | 1.17 | 1.16 | -0.104 | 0.93 | 1.22 | 0.33 | 0.32 | 1.33 | 0.674 | 1.52 (inactive) |
| [N-]=[N+]=NCc1ccccc1[C@H]1OC(c2ccc(OCCCO)cc2)=N[C@@]1(Cc1ccccc1N=[N+]=[N-])C(N)=O | 0.884 | 0.385 (inactive) | 0.339 | -0.229 | 0.743 | 2.72 | -0.182 | 1.27 | -0.0265 | 1.08 | 1.03 | 1.14 | 0.579 | 1.01 | 1.21 | 0.27 | 0.145 | 0.174 | 1.21 | -3.23 (inactive) |
| O=C1C2C=CC(C(O)C3CCCCC3)N(Nc3ccccc3F)C2C(=O)N1c1ccccc1 (stereo not given) | 0.97 | 0.485 (inactive) | 0.457 | 0.252 | 0.244 | 2.71 | 1 | 1.31 | 0.426 | 1.2 | 1.87 | 1.23 | 1.76 | 1.01 | 1.17 | -0.494 | -0.791 | 0.168 | 0.682 | -1.02 (inactive) |
| COc1ccc([Si](C)(C)[C@@H]2[C@@H](CC(=O)N(CCO)Cc3ccccc3)O[C@]3(C(=O)N(Cc4cccc(I)c4)c4ccccc43)[C@H]2C)cc1 | -0.783 | 0.0089 (inactive) | 0.0522 | -0.0576 | 0.364 | 0.763 | 0.363 | 1.01 | 1.12 | 0.779 | 0.853 | 1.12 | -0.14 | 0.604 | 1.48 | 1.68 | -0.781 | 1.51 | 0.618 | -0.216 (inactive) |

Reference: PubChem BioAssay
